Reference: PubChem BioAssay (NCI)
Several values for one entry are separate records, joined by “and”; a condition that tells them apart may be missing. Equal entries are not always repeated. Compounds without any hit were thinned out: in the full panel of roughly 83,000, 20% have a hit.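 Activity criterion: percent growth below 10, measured after cells in 96-well plates were exposed to a single compound concentration for 48 hours.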 Activity calls are given as the source filed them.

These molecules were tested on RPMI-8226 leukemia (assay: NCI-60 one-dose screen, 48 h (100 = growth as untreated, 0 = no growth, -100 = all killed)). Conditions: 10 µM unless noted.

SMILES	growth
CN1Cn2c(ccc2C(F)(F)F)C(=O)CS1(=O)=O	109% (inactive)
CCCc1cc(C(N)=S)ccn1	120% (inactive)
C#CCn1cnc2cnc(Nc3cccc(NC(=O)CCl)c3)nc21	-14.9% [6.25 µM] (active)
CC1=C2[C@@H](CC1)[C@]1(C)O[C@@](C3CC3)(C[C@H]1OC(=O)CO)[C@H]2OC(=O)/C=C/c1ccccc1	84.3% (inactive)
CCCn1nc(C(=O)N2CCCCC2)c2c1CCC(N1CCC(c3ccncc3)CC1)C2 (stereo not drawn)	105% (inactive)
Cc1c(O)c(O)cc2c3c(oc12)CC(c1ccc2c(c1)OCO2)CC3=O (stereo not drawn)	87.5% (inactive)
COc1ccc(Nc2nn3c(SCC(=O)c4ccc(C)cc4)nnc3s2)cc1	98% (inactive)
N#Cc1c(-c2cccc(F)c2)cc(-c2cccnc2)[nH]c1=O	98.8% (inactive)
O=[N+]([O-])c1ccc2[nH]c3nccc(NCc4cccc(Cl)c4)c3c2c1	82.9% (inactive)

Same assay, conditions: 100 µM

SMILES	growth
CCN(Cc1ccccc1)c1ccc(/C=C2\COc3ccccc3C2=O)cc1	20.5% (inactive)
CC(=O)/C=C/c1ccc(OCc2ccc(C(C)(C)C)cc2)cc1	0.803% (active)
CC(=O)/C=C/c1ccc(N(CCO)Cc2ccc(C(C)(C)C)cc2)cc1	-34.9% (active)
O=C(/C=C/c1cccc(Oc2ccc(Cl)cc2)c1)c1ccccc1	-30.3% (active)
COc1ccc(C(=O)/C=C/c2ccc(OCc3cccc(C(F)(F)F)c3)c(OC)c2)cc1OC	-0.397% (active)
CC(=O)/C=C/c1ccc(OCc2ccc(Cl)cc2)cc1	24.2% (inactive)
COc1ccc(C(=O)/C=C/c2ccc(OCc3ccc(Cl)cc3)cc2)cc1OC	55.8% (inactive)
CC(=O)/C=C/c1ccc(N(C)Cc2ccc(C(C)(C)C)cc2)cc1	-49.8% (active)

These molecules were tested on OVCAR-8 ovarian in the same assay as above. Conditions: 10 µM.

SMILES	growth
CCN(Cc1ccccc1)c1ccc(/C=C2\COc3ccccc3C2=O)cc1	95.3% (inactive)
CC(=O)/C=C/c1ccc(OCc2ccc(C(C)(C)C)cc2)cc1	90.5% (inactive)
CC(=O)/C=C/c1ccc(N(CCO)Cc2ccc(C(C)(C)C)cc2)cc1	80.7% (inactive)
O=C(/C=C/c1cccc(Oc2ccc(Cl)cc2)c1)c1ccccc1	91.8% (inactive)
CC(=O)/C=C/c1ccc(OCc2ccc(Cl)cc2)cc1	90.1% (inactive)
COc1ccc(C(=O)/C=C/c2ccc(OCc3ccc(Cl)cc3)cc2)cc1OC	92% (inactive)
CC(=O)/C=C/c1ccc(N(C)Cc2ccc(C(C)(C)C)cc2)cc1	92.4% (inactive)

Same assay, conditions: 10 µM unless noted

SMILES	growth
CCOC(=O)c1ccc(Nc2ncnc3c2cnn3-c2cccc(F)c2)cc1	98.3% (inactive)
O=S(=O)(O)c1ccc(N=Nc2ccc(N=Nc3cccc4ccccc34)c(S(=O)(=O)O)c2)cc1	101% (inactive)
CC[C@@H]1NC(=O)[C@H]([C@H](O)[C@H](C)C/C=C/c2ccc(CN3C(=O)C(C)=C(C)C3=O)cc2)N(C)C(=O)[C@H](C(C)C)N(C)C(=O)[C@H](CC(C)C)N(C)C(=O)[C@H](CC(C)C)N(C)C(=O)[C@@H](C)NC(=O)[C@H](C)NC(=O)[C@H](CC(C)C)N(C)C(=O)[C@H](C(C)C)NC(=O)[C@H](CC(C)C)N(C)C(=O)CN(C)C1=O	78.5% (inactive)
COc1nc(=O)n(C2C=CC(=O)O2)cc1F (stereo not drawn)	46% (inactive)
COc1ccc(-c2csc(NC(=O)CN3CCN(CCO)CC3)n2)cc1NS(=O)(=O)c1cccc2c(N(C)C)cccc12	84.1% (inactive)
O=C1/C(=C/c2ccc(-c3cccc(C(F)(F)F)c3)o2)SC(=S)N1CCc1ccc(O)cc1	15.2% (inactive)
BrC1=C(Br)C(Br)(Br)C(Br)=C1Br	62.8% (inactive)
OCc1cc(CN2CCCCC2)c(O)c2ncccc12	50.5% (inactive)
COc1ccc(C2=C(CN)C(O)NC(=NCC(=O)c3ccc4ccccc4c3)N2)cc1 (stereo not drawn)	98.8% (inactive)
N#CSc1c[nH]c2ccc(/C=C/C(=O)/C=C(/C=C/c3ccc4[nH]cc(SC#N)c4c3)OB(F)F)cc12	-21.6% (active)
COc1ccc(Oc2nc(Nc3ccc(N4CCOCC4)cc3)ncc2NC(=O)c2cc(OC)cc(OC)c2)cc1	92.1% (inactive)
COc1ccc2c(c1)oc1c(C)c3c(c(C)c12)C(=O)N(Nc1ccccc1)C3=O	104% (inactive)
COc1ccc(/C=C2/C(=O)N=C3N2NC(c2ccccc2)=CN3c2ccccc2)cc1	98.1% (inactive)
O=C1/C(=C/c2ccccc2[N+](=O)[O-])Cc2ccccc21	0.344% (active) and 59.9% (inactive)
COc1ccc2c(c1)CCNC21C(=O)Nc2c(Br)cc(Br)cc21 (stereo not drawn)	101% (inactive)
O=C(N/N=C/c1ccc(O)cc1O)c1cccc(Nc2ccnc(C(F)(F)F)c2)c1	22.7% (inactive)
O=C(c1cccc(Br)c1)N1CCN(c2ccnc3cc(Cl)ccc23)CC1	80.2% (inactive)
CCCCCC#CC1OC23CCCCC2C(C#N)(C(=N)O3)C1(C#N)C#N (stereo not drawn)	85.8% (inactive)
COc1ccc(-c2c[nH]c(C(=O)O)c2-c2cc(OC)c(OC)c(OC)c2)cc1	51.4% (inactive)
NC(N)=NC(N)=NCCCc1ccco1	96% (inactive)
CN1Cn2c(ccc2C(F)(F)F)C(=O)CS1(=O)=O	108% (inactive)
CCCc1cc(C(N)=S)ccn1	99.3% (inactive)
C#CCn1cnc2cnc(Nc3cccc(NC(=O)CCl)c3)nc21	8.6% [6.25 µM] (active)
CC1=C2[C@@H](CC1)[C@]1(C)O[C@@](C3CC3)(C[C@H]1OC(=O)CO)[C@H]2OC(=O)/C=C/c1ccccc1	8.13% (active)
CCCn1nc(C(=O)N2CCCCC2)c2c1CCC(N1CCC(c3ccncc3)CC1)C2 (stereo not drawn)	98.3% (inactive)
Cc1c(O)c(O)cc2c3c(oc12)CC(c1ccc2c(c1)OCO2)CC3=O (stereo not drawn)	94.8% (inactive)
COc1ccc(Nc2nn3c(SCC(=O)c4ccc(C)cc4)nnc3s2)cc1	94.8% (inactive)
N#Cc1c(-c2cccc(F)c2)cc(-c2cccnc2)[nH]c1=O	100% (inactive)
O=[N+]([O-])c1ccc2[nH]c3nccc(NCc4cccc(Cl)c4)c3c2c1	37.5% (inactive)
